# ST2 IL33 inh – blocks human ST2 binding to IL-33 | 2.3% of 78,000 active | Q01638 | AID 1259354 | inhibition, % for hits at 17 µM | AlphaLISA ST2-Fc/biotin-IL-33 interaction, 1 h; in the data active = inhibition above about 30%
# Target sequence (Q01638 whole entry, looked up): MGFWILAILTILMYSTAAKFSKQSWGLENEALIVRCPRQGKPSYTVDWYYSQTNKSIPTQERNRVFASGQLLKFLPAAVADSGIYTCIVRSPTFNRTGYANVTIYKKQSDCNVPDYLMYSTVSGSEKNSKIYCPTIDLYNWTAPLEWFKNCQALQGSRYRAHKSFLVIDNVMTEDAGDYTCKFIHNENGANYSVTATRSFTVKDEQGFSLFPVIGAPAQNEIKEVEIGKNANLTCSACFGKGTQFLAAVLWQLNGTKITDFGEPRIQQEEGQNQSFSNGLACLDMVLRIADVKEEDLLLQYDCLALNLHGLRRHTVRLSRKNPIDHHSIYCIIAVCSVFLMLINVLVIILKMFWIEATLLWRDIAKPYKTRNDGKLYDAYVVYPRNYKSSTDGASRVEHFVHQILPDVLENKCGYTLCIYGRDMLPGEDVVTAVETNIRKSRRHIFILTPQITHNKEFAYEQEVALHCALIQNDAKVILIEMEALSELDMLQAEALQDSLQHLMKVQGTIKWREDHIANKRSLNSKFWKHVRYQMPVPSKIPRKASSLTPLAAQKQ
# * marks the source's active call; other numbers are inactive results; i = inactive. Shown is part of a subset that was picked to be rich in hits.
SMILES,ST2 IL33 inh
CCCCOc1ccc(C2=N/C(=C\c3ccc(N(C)C)cc3)C(=O)O2)cc1,37.0%*
CCN1CCCC1CN(CC1CCN(CCOC)CC1)C(=O)c1ccc2cc[nH]c2c1 (stereo not drawn),i
COc1ccc(C2=C/C(=C3/c4ccccc4-c4ncccc43)C(=O)O2)c(OC)c1,31.0%*
Cc1ccc(-c2nccn2-c2cccc(N3CCCC3=O)c2)o1,i
CC1=C(C(=O)Nc2ccccc2C)C(c2ccncc2)n2nc(SCc3ccccc3)nc2N1 (stereo not drawn),33.0%*
O=C1CC(NCc2ccccn2)CN1CCCc1ccccc1 (stereo not drawn),53.0%*
O=C(CN1C(=O)/C(=C\c2cccc(Cl)c2)Sc2ccccc21)NCCN1CCCCCC1,43.0%*
CCCCOc1ccccc1NC(=O)c1cncc(Br)c1,i
N=c1c2c(-c3ccccc3)c(-c3ccccc3)oc2ncn1CCCO,i
COc1cccc2c1OC1(C)CC2NC(=O)N1c1cccc(Cl)c1 (stereo not drawn),i
COc1ccc(/C=C2\SC(=O)N(CC(=O)N3CCCCC3)C2=O)cc1OC,i
COc1ccc(N=Cc2c(O)ccc3oc4c(c23)CCCC4)cc1,40.0%*
CCN(CC)CCNC(=O)c1cnn2c(C)c(Cc3c(F)cccc3Cl)c(C)nc12,i
Cc1cccc(-c2nnc(-c3nc(NCc4ccccc4C)c4ccccc4n3)o2)c1,i
CCOc1ccc(Br)cc1/C=C(\C#N)c1nc2ccccc2[nH]1,i
CN1C[C@@H](NC(=O)NC2CCCCC2)C[C@H]1c1nc(-c2ccc3c(c2)OCO3)no1,i
CC(C)c1cc(C(=O)N(C)Cc2nccn2Cc2ccccc2)no1,i
Cc1ccc(-c2nc3cnccn3c2NC2CCCCC2)cc1,i
Fc1ccc(C2=CSC3=NCCN23)cc1,i
COc1ccccc1N1CCN(c2ccc([N+](=O)[O-])c3cccnc23)CC1,31.0%*
COc1cc(OC)cc(-c2cc3nc(C)c(CCC(=O)Nc4cc(F)ccc4F)c(C)n3n2)c1,i
CN(C)c1ccc(CNc2ccc3c(c2)ncn3C(C)(C)C)cc1,33.0%*
COc1cccc(/C=C2\C(=O)Nc3ccc(Br)cc32)c1OC,i
N#C/C(=C/c1ccc(Br)cc1)c1nc(-c2cccs2)cs1,40.0%*
O=c1c2cnn(-c3ccccc3)c2ncn1Cc1ccc(Br)cc1,i
SMILES,ST2 IL33 inh
O=C(CN1C(=O)CCc2cc(S(=O)(=O)N3CCCC3)ccc21)NCc1ccco1,i
COc1ccc(NC(=O)N[C@H]2C[C@@H](c3nc(-c4ccc(OC)cc4)no3)N(C)C2)cc1,i
COCC1CCCN(C(=O)c2ccc(N(C)Cc3ccsc3)nc2)C1 (stereo not drawn),i
COC(=O)c1cc(C(=O)OC)cc(N2C(=O)C3C4C=CC(C4)C3C2=O)c1 (stereo not drawn),i
O=C1N/C(=N/O)S/C1=C/c1ccc([N+](=O)[O-])cc1,i
Cc1nn(C)c(Cl)c1S(=O)(=O)N1CCC2(CCNCC2)C1,i
CCc1ccc(CN2C(=O)CCC2(C)C(=O)NC2CCCCCCC2)cc1 (stereo not drawn),i
CCC(=O)N1N=C(c2ccccc2)CC1Cc1cc2cccc(C)c2[nH]c1=O (stereo not drawn),i
COc1cc([N+](=O)[O-])ccc1NC(=O)c1cc(I)ccc1Cl,i
CCOc1ccc(N2C(=O)CC(N3CCN(c4ccc(F)cc4)CC3)C2=O)cc1 (stereo not drawn),i
COc1cc(/C=C2/C(=O)NN(c3ccc(Cl)cc3)C2=O)cc([N+](=O)[O-])c1O,i
COc1ccccc1/C=C/C1=NC(=C\c2cc(Br)cs2)/C(=O)O1,i
N#CCOc1nc(N2CCCCC2)nc(N2CCCCC2)n1,i
CC(C)c1n[nH]c2c1CN(C(=O)CCc1c[nH]c3ccccc13)CC2,i
COc1ccc2nc(C)cc(Nc3ccccc3OC)c2c1,i
COCCN(Cc1ccsc1)C(=O)[C@@H]1C[C@H](N)CN1C,i
COc1ccc(/C=C2\C(=O)Nc3ccc(Br)cc32)c(OC)c1OC,i
c1cncc(-c2nnc([C@H]3CCN(Cc4ccncc4)C3)o2)c1,i
COc1cccc(C(=O)Nc2cccc(C)c2)c1,i
Cc1c(C(=O)Cc2ccccc2)n(C)c2ccccc12,37.0%*
O=C(Nc1cc(Cl)ccc1Cl)c1ccccc1Br,i
N#Cc1c(NC(=O)c2cc(=O)c3ccccc3o2)sc2c1CCCCC2,i
Cc1cc(Cl)nc(Cl)c1C(=O)NC(=O)Nc1ccc(F)cc1,i
CCOCCOC(=O)C1=C(C)NC2=C(C(=O)C(C(=O)OC)C(C)C2)C1c1cccc(OC)c1 (stereo not drawn),i
C=CCOc1ccc(/C=C2/C(=O)N(c3ccc(Cl)c(Cl)c3)N=C2C)cc1OC,i
SMILES,ST2 IL33 inh
COc1ccc(CC2(CCC(=O)N3CCN(c4cccc(C)c4C)CC3)CCC(=O)N2)cc1OC (stereo not drawn),i
O=C(NCc1ccco1)[C@H](CSCc1ccccc1)N1Cc2ccccc2C1=O,i
CC(C)N1CCN(Cc2cccc3c2oc2ccccc23)CC1CCO (stereo not drawn),i
CCOc1ccccc1NC(C)=O,i
COc1ccc(C2=N/C(=C\c3cccc(C(F)(F)F)c3)C(=O)O2)cc1OC,i
CSc1ccc(-c2nc(CSCC(=O)NCc3ccco3)c(C)o2)cc1,i
Cc1ccc(CN(C)C(=O)CC2C(=O)NCCN2Cc2ccc(-c3ccccc3)cc2)o1 (stereo not drawn),i
COc1ccc([N+](=O)[O-])cc1NC(=O)C(Cl)(Cl)Cl,i
Cc1ccc(-c2ccc(/C=C3/NC(=O)NC3=O)o2)cc1[N+](=O)[O-],41.0%*
O=C1c2ccc(Oc3cccc([N+](=O)[O-])c3)cc2C(=O)N1c1c[nH]c(=O)[nH]c1=O,31.0%*
CC(C)Cc1noc(C2CCCN(Cc3nc(-c4ccco4)no3)C2)n1 (stereo not drawn),i
O=c1oc(/C=C/c2ccco2)nc2sc3c(c12)CCCCC3,36.0%*
O=[N+]([O-])c1cccc(Cl)c1N1CCN(c2ccc([N+](=O)[O-])c3cccnc23)CC1,i
CCCCCCCCCCC1C(=O)OC(C(=O)O)C1(O)C(=O)O (stereo not drawn),i
O=C(NCc1ccco1)NC1(C(F)(F)F)Oc2ccc(Cl)cc2O1 (stereo not drawn),i
NC(=O)c1cccn1Cc1cccc(Cl)c1,i
CC(=O)Nc1ccc(S(=O)(=O)NC(C)C(=O)O)cc1 (stereo not drawn),i
O=C(O)c1ccc(C(=O)O)c(-c2ccccc2)c1,i
Oc1oc(-c2ccc(Cl)cc2)nc1C=Nc1ccccn1,33.0%*
CC1=NN(c2ccc(Cl)c(C(=O)O)c2)C(=O)/C1=C\c1ccc(OCc2ccccc2)cc1,i
CCOc1ccc(C2Oc3nc(SC)nnc3-c3ccccc3N2C(C)=O)cc1C (stereo not drawn),i
CCc1nnc(NC(=O)C(CC(C)C)N2C(=O)c3ccccc3C2=O)s1 (stereo not drawn),i
CC(=O)NC(=O)c1cc2cc(Br)ccc2oc1=Nc1cccc(C#N)c1,33.0%*
O=C(CSc1nnc(-c2ccco2)n1-c1ccccc1)NCC1CCCO1 (stereo not drawn),i
COc1ccc(C2C(C(=O)Nc3ccc(F)c(Cl)c3)CC(=O)N2c2ccc(OC)cc2)cc1 (stereo not drawn),i
CN1C[C@@H](NC(=O)NC2CCCCC2)C[C@H]1c1nc(-c2ccccc2)no1,82.0%*
CC(=O)NS(=O)(=O)c1ccc(N2CCCC2=O)cc1,i
O=C1CC(c2cccc([N+](=O)[O-])c2)CC2=C1C(c1ccc(Cl)cc1)Nc1ccccc1N2 (stereo not drawn),i
Cc1ccc(C2CC(=O)Nc3n[nH]c(C)c32)cc1 (stereo not drawn),i
COc1ccc(C)cc1NC(=O)c1ccc(CN(c2ccccc2)S(C)(=O)=O)cc1,i
